The structures appear in SMILES notation. The campaign covered roughly 190,000 compounds. About 110 (0.058%) were called active. Roughly 2% stayed inconclusive and do not appear here. The entries come from a sample that favours actives as a whole. A number with no mark means an inactive call.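 How the source made its calls: active means fluorescent GTP binding to Rab7 beads changed by at least 20 points from the 100% baseline, either direction, mostly lower; inconclusive means compound itself probably fluorescent, or too few beads counted; inactive means the rest.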

The test system of this assay is Rab7 GTPase wild type (dog), Bodipy-FL-GTP binding. Description: wildtype dog Rab7 nucleotide binding alteration – biochemical, multiplex bead flow cytometry, primary screen (AID 758).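 Further: median green fluorescence of bound Bodipy-FL-GTP per Rab7 bead population.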 To be noted: GST-Rab7 beads, fluorescent GTP binding, at 10 µM, actives lie on both sides. (In general: A flow cytometer gives signals particle by particle.)
In the case of `COP(=O)(OC)C(NC(=O)c1ccc(C)cc1)C(Cl)(Cl)Cl` (stereo not given), the GTP binding activity (percent of control) is 99%. Next, `CCOc1ccc(C2SCC(=O)Nc3c2c(C)nn3C2CCOC(C)(C)C2)cc1` (stereo not given): 79% (active); `CN(C)CCCN=Cc1c(O)n(Cc2ccco2)c(=O)[nH]c1=O`: 104%. Turning to `O=C(Cc1ccccc1)N1CCN(C2CCCCCC2)CC1`, the GTP binding activity (percent of control) was 98%. Regarding `CCCC(C)n1[nH]c(=O)c2c1NC(=O)CSC2c1ccc(OC)c(OC)c1` (stereo not given), the GTP binding activity (percent of control) was 100%.

Source of the values: PubChem BioAssay AID758 (NMMLSC, 2007).
